From PubChem
ADAM17 inh – ADAM17 inhibition, QFRET primary screen | P78536 | recombinant ADAM17, EDANS/DABCYL FRET peptide cleavage | inhibition, % at 6.95 µM | actives 0.83% (n = 370,000);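 active means inhibition above the mean of compounds lying between control limits plus 3 SD, set per campaign, cut at about 8.5% in these data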
FAS-TE inh – inhibitors of human fatty acid synthase thioesterase domain | P49327 | recombinant FAS-TE, OMFH fluorogenic substrate, fluorescence endpoint | inhibition, % at 15 µM | actives 0.67% (n = 360,000) | AID 602261;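 active means compounds whose normalised, plate-corrected inhibition of enzyme fluorescence in the single-dose primary screen is 50% or more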
aDG glyco act – alpha-DG glycosylation activation; actives 0.22% (n = 360,000); activation, % at 10 µM; Pro5-aDG cells, alpha-DG glycosylation AlphaScreen (IIH6); 0% Pro5, 100% B10-LARGE cell signal; AID 624168;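 active means activation of at least 8% versus controls, or a plate z-score of at least 8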;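 further: Pro5 are CHO cells carrying HIG-tagged alpha-DG that lacks glycosylation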
ADAM10 inh – ADAM10 inhibition, QFRET primary screen | recombinant ADAM10, EDANS/DABCYL FRET peptide cleavage, 3 h | O14672 | inhibition, % at 7 µM | actives 0.62% (n = 370,000);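 active means inhibition above a per-campaign cutoff equal to the mean of compounds falling between control-based bounds plus 3 SD, cut at about 20% in these data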
NR3A LBD binder – modulators (binders) of human NR3A ligand-binding domain; NR3A LBD differential scanning fluorimetry, Tm shift; 0% = protein alone, 100% = glycine-bound protein; Tm shift relative to glycine control, % at 25 µM; actives 2.5% (n = 340,000);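 active means melting temperature shift of at least 10% of the positive control shift, at one fixed dose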
ADAM10 ctr – inhibits human ADAM10 in ADAM17 exosite counter-screen. shares compounds with ADAM17 inh. recombinant ADAM10, EDANS/DABCYL FRET peptide cleavage, 3 h. inhibition, % at 6.95 µM. actives 47% (n = 2,900). AID 743256;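 active means mean inhibition over the triplicate runs exceeds the activity threshold set in the earlier primary screen, cut at about 20% in these data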
ADAM17 confirm – human ADAM17 inhibition, confirmation; recombinant ADAM17, EDANS/DABCYL QFRET peptide cleavage; shares compounds with ADAM17 inh; inhibition, % at 6.95 µM; actives 65% (n = 2,900); AID 743257;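 active means mean inhibition across replicates above the hit cutoff set in the primary screen, cut at about 8.5% in these data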
Numbers stand for hits; i = inactive; nt = not tested or not shown. Rows were chosen to be rich in hits. Some 4% of all compounds tested hit in one or more screens of this group.

SMILES | ADAM17 inh | FAS-TE inh | aDG glyco act | ADAM10 inh | NR3A LBD binder | ADAM10 ctr | ADAM17 confirm
Cc1nc(SCc2ccc(O)c([N+](=O)[O-])c2)c([N+](=O)[O-])[nH]1 | i | i | i | i | i | nt | nt
C=CCC[C@@H](Cc1ccc(F)cc1)C(=O)OC[C@H](C)NC(=O)[C@@H](CC=C)CC(=O)N(CCO)Cc1ccccc1 | 9.8 | i | i | i | i | i | i
Cc1cc(C)c2sc(N(CCN(C)C)C(=O)c3ccc4ccccc4c3)nc2c1 | 10 | i | i | i | i | i | i
CS(=O)(=O)c1ccc(-c2cc(NC=O)c3ncc(-c4ccc(F)cc4)n3c2)cc1 | i | i | i | i | nt | nt | nt
C=CCC[C@@H](Cc1ccc(F)cc1)C(=O)OC[C@@H](Cc1c[nH]c2ccccc12)NC(=O)[C@@H](CC=C)CC(=O)N(CCO)Cc1ccccc1 | 9.5 | i | i | i | i | 37 | 21
Cc1cc(N2CC(C)OC(C)C2)nc2ccccc12 (stereo not given) | i | i | i | i | i | nt | nt
COc1ccc(NC(=O)Nc2cc(C)ccc2F)cc1 | i | i | i | i | i | nt | nt
Fc1ccc(C(CCNCc2cccs2)c2ccco2)cc1 (stereo not given) | i | i | i | i | i | nt | nt
CC(OC(=O)c1cc(S(=O)(=O)Nc2ccc(F)cc2)ccc1Cl)C(=O)Nc1ccc2c(c1)OCCO2 (stereo not given) | 9.8 | i | i | i | i | i | i
Cc1cnc(C(=O)OC(C)C(=O)Nc2ccc3c(c2)OCCO3)cn1 (stereo not given) | 9.9 | i | i | i | i | i | 14
Oc1ccccc1-c1ccn[nH]1 | i | i | i | i | i | nt | nt
Cc1ccc(C(=O)Nc2ccccc2N2CCCCC2)cc1[N+](=O)[O-] | i | i | i | i | i | nt | nt
CC(C)Cc1ccc(C(C)C(=O)Nc2nccs2)cc1 (stereo not given) | i | i | i | i | i | nt | nt
Cc1ccc(C2C3=C(CC(C)(C)CC3=O)N=C3c4ccccc4C(=O)C32)cc1 (stereo not given) | 8.7 | i | i | i | i | i | i
CCCC(=O)N1CC2(C)CN(C(=O)CCC)CC(CCC)(C1)C2=O | 12 | i | i | i | i | i | i
COc1cccc(C=NNC(=O)CSc2nc3ccccc3[nH]2)c1O | 10 | nt | nt | i | nt | i | i
CCCCNC(=S)Nc1ccc(SC(F)F)cc1 | i | i | i | i | i | nt | nt
Cc1ccc(OCC(=O)O/N=C(\N)Cc2ccc(Cl)cc2)cc1 | i | i | i | i | i | nt | nt
CCOC(=O)C1=C(C(=O)OCC)C2N(Cc3ccc(C#N)cc3)c3ccccc3[C@@]23C[C@@H](C(=O)OC)N(S(=O)(=O)c2ccc(OC)cc2)C3=N1 (stereo not given in full) | 12 | nt | nt | i | nt | i | 12
Cc1ccc(N(CC(=O)Nc2cc(Cl)ccc2Oc2ccccc2)S(C)(=O)=O)c(C)c1 | 13 | i | i | i | i | 41 | 22
O=C(NC1CC1)c1ccc2c(c1)C1C3CCC(C3)C1C(c1ccccc1)N2 (stereo not given) | 9.6 | i | i | i | i | i | 9.4
O=C(COC(=O)c1ccccc1Cc1ccccc1)Nc1ccc(SC(F)F)cc1 | 9.6 | i | i | i | 19 | 20 | 14
COc1ccc(CN(C)C(=O)c2cc(-c3ccccc3)nc3ccc(C)cc23)c(OC)c1 | 12 | i | i | i | nt | i | i
O=C(NC1CCCCN(Cc2cccc(Cl)c2)C1=O)c1ccccn1 (stereo not given) | i | nt | nt | i | nt | nt | nt
CNC(=O)Nc1cccc(C(F)(F)F)c1 | i | i | i | i | i | nt | nt
